# According to PubChem BioAssay:
# Values joined by “and” are separate entries in the source; they are usually repeats but may differ in a detail not shown here. Identical values can stand only once. Inconclusive results are not listed. For some of these results: Measured potencies and affinities stand elsewhere. Active and inactive are the calls of the source. Unless noted, the rule behind the calls is not given here.
# Columns and labels:
# [1] = antimalarial activity against Dd2 strain (AID 2302;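 active = growth inhibition above 50% at the single 2 µM test dose, taken to imply half-maximal potency below 2 µM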;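 note: 0% = DMSO untreated growth and 100% = chloroquine plus artemisinin killed control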); details: P. falciparum Dd2 in RBCs, LDH growth readout, 72 h; at 2 µM; stronger effect = higher value
# [2] = biological target: L-lactate dehydrogenase (Plasmodium falciparum (isolate CDC / Honduras)) (UniProt Q27743); assay: PfLDH activity inhibition – cell lysate, 3D7 strain, counter-screen for P. falciparum growth inhibition project (AID 2304);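 note: 0% = vehicle and 100% = reference inhibitor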; details: P. falciparum 3D7 crude extract, LDH APAD/NBT absorbance; at 2 µM; stronger effect = higher value
# [3] = inhibition of 3D7 malaria parasite growth – strain 3D7 (AID 2306);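 note: 0% = DMSO wells and 100% = chloroquine plus artemisinin control wells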; details: P. falciparum 3D7 erythrocytic growth, LDH absorbance, 72 h; at 2 µM; stronger effect = higher value
# [4] = P. berghei load reduction in hepatocytes – cell-based, HepG2, luciferase luminescence, HepG2 viability, primary screen (AID 624349; in the data active = parasite load remaining mostly below about 12%, no sharp cut-off; inactive = mostly above about 10%;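 note: 100% = mean of DMSO negative control wells on the same plate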); details: P. berghei liver stage in HepG2, luciferase luminescence, concentration not given here; parasite load remaining: stronger effect = lower value; viability: measured here: HepG2 viability without parasites
# [5] = biological target: Calcium-dependent protein kinase 1 (Plasmodium falciparum (isolate 3D7)) (UniProt P62344); assay: PfCDPK1 kinase inhibitors, biochemical, TCAMS library (AID 1159585; cut-off not given, nearly all actives have IC50 up to about 0.98 µM;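 note: inhibitors leave more ATP so luminescence rises with inhibition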); details: recombinant PfCDPK1, Kinase-Glo ATP depletion luminescence
# [6] = biological target: Plasmodium falciparum protein kinase 6 (PK6, PF3D7_1337100) (UniProt Q8IDW1); assay: PfPK6 kinase inhibitors, biochemical, TCAMS library (AID 1159586); details: recombinant PfPK6, Kinase-Glo ATP depletion luminescence
# [7] = biological target: Protein kinase 7 (PK7), Plasmodium falciparum 3D7 (PF3D7_0213400) (UniProt Q7YTF7); assay: inhibition of Plasmodium PK7 catalytic activity – biochemical, TCAMS antimalarial set, Kinase-Glo luminescence (AID 1159587); details: recombinant PfPK7, Kinase-Glo ATP depletion luminescence
# [8] = viability loss in pontine glioma line – cell-based, SU-DIPG-XIII, MIPE5.0, CellTiter-Glo, qHTS, dose response (AID 1347064; cut-off not given, nearly all actives have AC50 up to about 23 µM;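 for AC50: cells exposed to compound for 48 hours before the viability read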); details: CellTiter-Glo ATP luminescence
# [9] = compounds altering circadian rhythm period length – cell-based, LOPAC library, luminescence reporter (AID 2774); details: circadian reporter cells, at 7 µM, actives lie on both sides;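 note: values are relative to mean of DMSO wells on each plate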
# [10] = test system: Aerobactin synthetase IucA (Klebsiella pneumoniae); assay: inhibition of K. pneumoniae IucA enzyme – biochemical, Tocris library, absorbance (AID 1345561); details: purified IucA enzyme assay, absorbance (OD) read-out; stronger effect = lower value;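 tested at 8 µM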;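 note: 100% = enzyme without compound and 0% = no enzyme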
# [11] = biological target: ATP-dependent translocase ABCB1 (Homo sapiens) (UniProt P08183); assay: P-glycoprotein substrate transport blockade – cell-based (AID 377; in the data active = fluorescence slope change above about 50%); details: MDR1-expressing cells, fluorescent substrate accumulation slope; stronger effect = higher value; concentration not given here
# [12] = test system: Neuropilin-2 / VEGF-C interaction (human); assay: small molecules blocking Neuropilin-2/VEGF-C interaction – biochemical, microplate binding format, z-score (AID 743281); details: microplate NRP2/VEGF-C binding assay; stronger effect = lower value
# [13] = chitosan synthesis blockers in C. neoformans – flow cytometry, Cibacron Brilliant Red staining (AID 1347148); details: Cryptococcus neoformans chitosan, stronger effect = lower value; at 99.1 µM unless noted;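 note: compound exposure lasted three days at 37 degrees C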
# [14] = compounds altering HSF1 focus formation in cells – imaging, Selleck Cancer Library (AID 1347162; in the data active = plate-normalised HSF1 focus index below about 0.46); details: human cells, HSF1 nuclear foci imaging, at 10 µM; SSMD: measured here: HSF1 foci SSMD mean; cell count: measured here: cell number; plate-normalised HSF1 focus index: stronger effect = lower value
# [15] = growth inhibition, single agents and combos, CRL2098, cell-based, BGB or cisplatin IC20 combos, synergistic combos for chromothripsis tumors (AID 1671454; in the data active = inhibition above about 80%;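 note: cells exposed for 96 h before readout; 0% = vehicle DMSO and 100% = killing by high DMSO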); details: CRL2098 osteosarcoma cells, drug combinations, stronger effect = higher value
# [16] = growth inhibition, single agents and combos, HD-MB03, cell-based, BGB or cisplatin IC20 combos, synergistic combos for chromothripsis tumors (AID 1671455; in the data active = inhibition above about 83%;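 note: 0% = vehicle DMSO and 100% = high DMSO as cytotoxic control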); details: HD-MB03 medulloblastoma cells, stronger effect = higher value
# [17] = growth inhibition, single agents and combos, UWB1.289, cell-based, BGB or cisplatin combos, synergistic combos for chromothripsis tumors (AID 1671456; in the data active = inhibition above about 80%;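 note: cells exposed to compound for four days; 0% = vehicle DMSO and 100% = killing by high DMSO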); details: UWB1.289 ovarian carcinoma cells, stronger effect = higher value
# [18] = growth inhibition, single agents and combos, LFS_MB_2R, cell-based, cisplatin combos, synergistic combos for chromothripsis tumors (AID 1671457; in the data active = inhibition above about 80%;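 note: cells exposed to compound for four days before readout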); details: LFS_MB_2R medulloblastoma cells, stronger effect = higher value
# [19] = UWB1.289_BRCA1 ovarian cancer growth, cell-based, BGB or cisplatin combinations (AID 1671459; in the data active = inhibition above about 80%); details: UWB1.289 BRCA1 ovarian carcinoma, drug combinations, stronger effect = higher value
# [20] = drug combination toxicity in non-malignant astrocytes – cell-based, BGB or cisplatin IC20 combos, cytotoxicity control for chromothriptic childhood tumor combination screen (AID 1671460; in the data active = inhibition above about 80%;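 note: cells exposed to compounds for 96 hours before viability readout; 0% = vehicle and 100% = killing control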); details: Human astrocytes, viability inhibition, drug combinations, at 0.5 µM, stronger effect = higher value
# [21] = measured here: combination with BGB at IC20, at 0.5 µM
# [22] = measured here: combination with cisplatin at IC20, at 0.5 µM
# [23] = measured here: combo with BGB at IC20, at 0.5 µM
# [24] = measured here: combo with cisplatin at IC20, at 0.5 µM
# [25] = measured here: inhibition with BGB combination, at 0.05 µM
# [26] = measured here: inhibition with cisplatin combination, at 0.05 µM
# [27] = measured here: combination with cisplatin, at 0.5 µM
# [28] = measured here: combination with cisplatin, at 5 µM
# [29] = BGB combination, concentration series, at 5 µM
# [30] = cisplatin combination, concentration series, at 5 µM
# [31] = measured here: combo with BGB IC20
# [32] = measured here: combo with cisplatin IC20
# Chain of L-lactate dehydrogenase (Plasmodium falciparum (isolate CDC / Honduras)) (Q27743 whole entry, looked up): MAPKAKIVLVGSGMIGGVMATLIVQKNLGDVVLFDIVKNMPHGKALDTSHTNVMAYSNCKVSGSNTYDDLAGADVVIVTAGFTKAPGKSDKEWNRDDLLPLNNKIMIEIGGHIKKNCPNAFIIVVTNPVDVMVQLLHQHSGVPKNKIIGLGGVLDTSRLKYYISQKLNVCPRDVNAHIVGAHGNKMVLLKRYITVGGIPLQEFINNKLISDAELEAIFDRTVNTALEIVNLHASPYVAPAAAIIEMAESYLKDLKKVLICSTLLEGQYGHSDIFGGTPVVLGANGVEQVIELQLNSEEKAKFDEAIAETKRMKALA
# Chain of Protein kinase 7 (PK7), Plasmodium falciparum 3D7 (PF3D7_0213400) (Q7YTF7 1-343): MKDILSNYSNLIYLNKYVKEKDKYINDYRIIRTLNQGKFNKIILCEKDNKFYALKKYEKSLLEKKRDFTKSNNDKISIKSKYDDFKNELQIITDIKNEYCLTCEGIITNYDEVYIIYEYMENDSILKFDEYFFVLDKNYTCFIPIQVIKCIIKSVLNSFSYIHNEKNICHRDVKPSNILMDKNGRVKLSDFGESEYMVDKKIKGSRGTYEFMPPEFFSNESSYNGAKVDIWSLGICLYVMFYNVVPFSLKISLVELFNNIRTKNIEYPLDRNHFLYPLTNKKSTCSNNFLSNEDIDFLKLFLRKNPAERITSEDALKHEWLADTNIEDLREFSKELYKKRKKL
# Chain of Plasmodium falciparum protein kinase 6 (PK6, PF3D7_1337100) (Q8IDW1 1-305): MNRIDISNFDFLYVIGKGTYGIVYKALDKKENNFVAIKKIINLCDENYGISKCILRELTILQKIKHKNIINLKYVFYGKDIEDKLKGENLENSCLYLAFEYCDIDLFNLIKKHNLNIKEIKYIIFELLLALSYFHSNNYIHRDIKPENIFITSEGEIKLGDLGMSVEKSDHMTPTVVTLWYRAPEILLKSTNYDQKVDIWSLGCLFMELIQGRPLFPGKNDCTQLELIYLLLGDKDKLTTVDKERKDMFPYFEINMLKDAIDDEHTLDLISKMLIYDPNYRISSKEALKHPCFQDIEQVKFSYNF
# Chain of ATP-dependent translocase ABCB1 (Homo sapiens) (P08183 whole entry, looked up): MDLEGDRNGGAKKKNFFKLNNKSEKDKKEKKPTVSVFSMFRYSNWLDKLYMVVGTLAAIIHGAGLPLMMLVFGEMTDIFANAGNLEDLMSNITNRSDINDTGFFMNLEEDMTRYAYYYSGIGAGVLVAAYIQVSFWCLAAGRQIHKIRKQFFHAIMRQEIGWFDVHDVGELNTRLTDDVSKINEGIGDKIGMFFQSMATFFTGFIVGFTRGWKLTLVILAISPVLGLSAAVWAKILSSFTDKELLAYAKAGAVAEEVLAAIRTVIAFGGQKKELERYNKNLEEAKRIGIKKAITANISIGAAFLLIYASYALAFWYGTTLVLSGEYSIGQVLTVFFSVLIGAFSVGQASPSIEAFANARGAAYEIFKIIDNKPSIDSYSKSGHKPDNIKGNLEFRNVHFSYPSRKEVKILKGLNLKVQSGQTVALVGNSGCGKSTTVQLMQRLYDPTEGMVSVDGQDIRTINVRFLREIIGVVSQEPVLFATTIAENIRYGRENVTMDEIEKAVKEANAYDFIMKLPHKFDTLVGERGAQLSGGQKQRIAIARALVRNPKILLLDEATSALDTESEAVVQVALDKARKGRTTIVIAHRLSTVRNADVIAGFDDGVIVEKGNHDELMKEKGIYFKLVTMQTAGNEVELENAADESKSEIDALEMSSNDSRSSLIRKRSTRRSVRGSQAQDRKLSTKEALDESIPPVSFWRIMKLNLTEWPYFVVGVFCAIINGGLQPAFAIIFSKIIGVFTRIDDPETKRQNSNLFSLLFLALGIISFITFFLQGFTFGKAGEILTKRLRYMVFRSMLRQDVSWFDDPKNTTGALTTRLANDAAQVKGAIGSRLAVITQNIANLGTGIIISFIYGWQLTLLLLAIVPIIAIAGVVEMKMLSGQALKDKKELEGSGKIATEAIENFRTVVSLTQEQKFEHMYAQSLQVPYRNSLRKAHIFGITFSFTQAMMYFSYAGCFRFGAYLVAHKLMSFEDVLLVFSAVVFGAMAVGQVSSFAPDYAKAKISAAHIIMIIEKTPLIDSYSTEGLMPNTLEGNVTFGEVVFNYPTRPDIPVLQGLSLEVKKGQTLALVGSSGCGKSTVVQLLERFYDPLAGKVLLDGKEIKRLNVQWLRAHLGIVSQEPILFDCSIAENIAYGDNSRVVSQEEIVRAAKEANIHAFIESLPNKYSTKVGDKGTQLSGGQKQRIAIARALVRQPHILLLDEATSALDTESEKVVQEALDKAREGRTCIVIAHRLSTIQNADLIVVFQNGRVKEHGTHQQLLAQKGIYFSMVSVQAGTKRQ
# Chain of Calcium-dependent protein kinase 1 (Plasmodium falciparum (isolate 3D7)) (P62344 whole entry, looked up): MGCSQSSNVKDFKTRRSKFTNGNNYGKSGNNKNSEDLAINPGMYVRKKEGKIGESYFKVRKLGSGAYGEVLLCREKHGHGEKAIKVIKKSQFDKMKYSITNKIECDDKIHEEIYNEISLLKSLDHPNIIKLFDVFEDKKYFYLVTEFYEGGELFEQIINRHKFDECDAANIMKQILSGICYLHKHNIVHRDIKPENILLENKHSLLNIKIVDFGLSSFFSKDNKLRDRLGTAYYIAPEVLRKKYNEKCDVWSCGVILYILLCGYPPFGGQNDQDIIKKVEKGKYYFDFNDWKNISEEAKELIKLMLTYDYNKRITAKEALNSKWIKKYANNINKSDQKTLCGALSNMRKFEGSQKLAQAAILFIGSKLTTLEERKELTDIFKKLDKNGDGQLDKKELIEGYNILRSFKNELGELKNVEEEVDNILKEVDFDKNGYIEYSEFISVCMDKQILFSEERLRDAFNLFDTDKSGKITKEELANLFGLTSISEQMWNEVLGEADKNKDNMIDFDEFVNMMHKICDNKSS
structure (smiles),measurement,setting,value
CCN(CCO)CCCC(C)Nc1ccnc2cc(Cl)ccc12 (configuration not stated),growth inhibition,[1],0% (inactive)
same,inhibition,[2],-1% (inactive)
same,growth inhibition,[3],99% (active)
same,parasite load remaining,[4],156% (inactive) and 84.1% (inactive)
same,viability,[4],88.4% and 102%
same,outcome,[5],inactive
same,outcome,[6],inactive
same,outcome,[7],inactive
same,outcome,[8],inactive
CC(C)NCC(O)c1ccc(O)c(O)c1 (configuration not stated),period change,[9],-0.07 hour (inactive) and 0.21 hour (inactive)
same,remaining activity,[10],108% (inactive)
same,outcome,[8],inactive
Clc1cccc(Cl)c1NC1=NCCN1,fluorescence slope change,[11],110% (active)
same,period change,[9],0.005 h (inactive)
same,z-score,[12],0.177 (inactive)
same,remaining activity,[10],106% (inactive)
same,fold fluorescence,[13],4.6 [at 217.3 µM] (inactive)
CCC(C)(C)C(=O)O[C@H]1C[C@@H](C)C=C2C=C[C@H](C)[C@H](CC[C@@H]3C[C@@H](O)CC(=O)O3)[C@H]21,remaining activity,[10],114% (inactive)
same,SSMD,[14],1.41
same,cell count,[14],7420
same,plate-normalised HSF1 focus index,[14],1.09 (inactive)
NC12CC3CC(CC(C3)C1)C2,growth inhibition,[1],-1% (inactive)
same,inhibition,[2],-7% (inactive)
same,growth inhibition,[3],98% (active)
same,period change,[9],-0.05 h (inactive)
same,outcome,[5],inactive
same,outcome,[6],inactive
same,outcome,[7],inactive
same,outcome,[8],inactive
same,fold fluorescence,[13],3.81 [at 330.6 µM] (inactive)
N=C(N)c1ccc(OCCCCCOc2ccc(C(=N)N)cc2)cc1,fluorescence slope change,[11],28.9% (inactive)
same,growth inhibition,[1],98% (active)
same,inhibition,[2],-2% (inactive)
same,growth inhibition,[3],99% (active)
same,outcome,[5],inactive
same,outcome,[6],inactive
same,outcome,[7],inactive
c1ccc([C@H]2CN3CCSC3=N2)cc1,fluorescence slope change,[11],63.5% (active)
same,growth inhibition,[1],1% (inactive)
same,inhibition,[2],5% (inactive)
same,growth inhibition,[3],93% (active)
same,period change,[9],-0.17 h (inactive)
same,outcome,[5],inactive
same,outcome,[6],inactive
same,outcome,[7],inactive
same,outcome,[8],inactive
CCCCCN=C(N)N/N=C/c1c[nH]c2ccc(OC)cc12,growth inhibition,[1],2% (inactive)
same,inhibition,[2],-6% (inactive)
same,growth inhibition,[3],86% (active)
same,parasite load remaining,[4],142% (inactive) and 119% (inactive)
same,viability,[4],84.9% and 86.2%
same,outcome,[12],inactive
same,outcome,[5],inactive
same,outcome,[6],inactive
same,outcome,[7],inactive
same,AC50,[8],13.2 µM (active)
c1ccc(CC2=NCCN2)cc1,growth inhibition,[1],0% (inactive)
same,inhibition,[2],-3% (inactive)
same,growth inhibition,[3],94% (active)
same,outcome,[5],inactive
same,outcome,[6],inactive
same,outcome,[7],inactive
CN1C(C(=O)Nc2ccccn2)=C(O)c2ccccc2S1(=O)=O,period change,[9],-0.07 h (inactive)
same,z-score,[12],-1.26 (inactive)
same,remaining activity,[10],127% (inactive)
same,outcome,[8],inactive
same,fold fluorescence,[13],4.04 [at 150.9 µM] (inactive)
CC[C@H](C)C(=O)O[C@H]1C[C@@H](C)C=C2C=C[C@H](C)[C@H](CC[C@@H]3C[C@@H](O)CC(=O)O3)[C@H]21,fluorescence slope change,[11],166% (active)
same,remaining activity,[10],113% (inactive)
same,fold fluorescence,[13],4.35 [at 123.6 µM] (inactive)
Oc1ccc(/C=C/c2cc(O)cc(O)c2)cc1,fluorescence slope change,[11],28.4% (inactive)
same,period change,[9],-0.215 h (inactive)
same,z-score,[12],-0.145 (inactive)
same,remaining activity,[10],117% (inactive)
same,outcome,[8],inactive
same,fold fluorescence,[13],7.05 [at 219.1 µM] (inactive)
O=C1CCC(N2C(=O)c3ccccc3C2=O)C(=O)N1 (configuration not stated),fluorescence slope change,[11],58.2% (active)
same,period change,[9],0.105 h (inactive)
same,remaining activity,[10],108% (inactive)
same,fold fluorescence,[13],3.34 [at 193.6 µM] (inactive)
Nc1nc2c(ncn2COCCO)c(=O)[nH]1,period change,[9],-0.035 h (inactive)
same,remaining activity,[10],117% (inactive)
same,inhibition,[15]; at 0.5 µM,-82.3% (inactive) and -42.2% (inactive)
same,inhibition,[15]; [21],-65.6% and -27.8%
same,inhibition,[15]; [22],-92.2% and -76%
same,inhibition,[16]; at 0.5 µM,-9.51% (inactive) and -3.72% (inactive)
same,inhibition,[16]; [23],-2.11% and -3.06%
same,inhibition,[16]; [24],-19.5% and -6.04%
same,inhibition,[17]; at 0.5 µM,-7.84% (inactive) and 5.52% (inactive)
same,inhibition,[17]; [25],-9.01% and -4.82%
same,inhibition,[17]; [26],-11.4% and 12.5%
same,inhibition,[18]; at 0.5 µM,-16.1% (inactive) and -6.37% (inactive)
same,inhibition,[18]; [27],-14.9% and -19.4%
same,inhibition,[18]; [28],-76% and -8.06%
same,inhibition,[19]; [29],-23.1% and 1.37%
same,inhibition,[19]; at 0.5 µM,-9.4% (inactive) and 8.78% (inactive)
same,inhibition,[19]; [30],-14.8% and -13.6%
same,inhibition,[20],-9.43% (inactive) and 7.59% (inactive)
same,inhibition,[20]; [31],-2.39% and 2.09%
same,inhibition,[20]; [32],-29.6% and 5.16%
CCN(CC)CCCC(C)Nc1c2ccc(Cl)cc2nc2ccc(OC)cc12 (configuration not stated),fluorescence slope change,[11],75.1% (active)
same,growth inhibition,[1],101% (active)
same,inhibition,[2],0% (inactive)
same,growth inhibition,[3],101% (active)
same,period change,[9],0.21 h (inactive)
same,outcome,[5],inactive
same,outcome,[6],inactive
same,outcome,[7],inactive
same,AC50,[8],8.33 µM (active)
same,inhibition,[15]; at 0.5 µM,-21.4% (inactive)
same,inhibition,[15]; [21],-24.3%
same,inhibition,[15]; [22],-28%
same,inhibition,[16]; at 0.5 µM,0.06% (inactive)
same,inhibition,[16]; [23],19%
same,inhibition,[16]; [24],-11.8%
same,inhibition,[17]; at 0.5 µM,5.88% (inactive)
same,inhibition,[17]; [25],-7.63%
same,inhibition,[17]; [26],-3.99%
same,inhibition,[18]; at 0.5 µM,2.36% (inactive)
same,inhibition,[18]; [27],15%
same,inhibition,[18]; [28],96.1%
same,inhibition,[19]; [29],103%
same,inhibition,[19]; at 0.5 µM,1.64% (inactive)
same,inhibition,[19]; [30],117%
same,inhibition,[20],-27.9% (inactive)
same,inhibition,[20]; [31],-30.9%
same,inhibition,[20]; [32],-37.3%
